Source: PubChem BioAssay AID1159580 (chemical genetic matrix, 2015)
Values joined by “and” are separate entries in the source; they are usually repeats but may differ in a detail not shown here. Identical values can stand only once. Hit rate of the full screen: of about 5,500 compounds, about 2,000 (36%) were called active. Not shown: some 18% with an inconclusive outcome. Rule as the data show it: active = normalized growth mostly below about 0.91 (no sharp cut-off); inconclusive = no clear call, values can overlap the other calls; inactive = mostly above about 0.92. The list shows a part of the results.

Test: chemical genetic growth profiling, strain panel (AID 1159580);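 also: tested at 20 µM; growth read once vehicle control cultures reached saturation at 30 °C; 1 = growth at the plate median or of vehicle wells; lower values mean less growth of the strain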
Settings: S. cerevisiae deletion strains, growth OD
[1] = locus YBR229C, strain ROT2, stronger effect = lower value
[2] = locus YDL101C, strain DUN1, stronger effect = lower value
[3] = locus YDL134C, strain PPH21, stronger effect = lower value
[4] = locus YDR150W, strain NUM1, stronger effect = lower value
[5] = locus YEL061C, strain CIN8, stronger effect = lower value
[6] = locus YGR078C, strain PAC10, stronger effect = lower value
[7] = locus YHR030C, strain SLT2, stronger effect = lower value
[8] = locus YHR079C, strain IRE1, stronger effect = lower value
[9] = locus YJL095W, strain BCK1, stronger effect = lower value
[10] = locus YJR043C, strain POL32, stronger effect = lower value
[11] = locus YJR066W, strain TOR1, stronger effect = lower value
[12] = locus YLR039C, strain RIC1, stronger effect = lower value
[13] = locus YLR113W, strain HOG1, stronger effect = lower value
[14] = locus YLR262C, strain YPT6, stronger effect = lower value
[15] = locus YNL183C, strain NPR1, stronger effect = lower value
[16] = locus YOR231W, strain MKK1, stronger effect = lower value
[17] = locus YPL256C, strain CLN2, stronger effect = lower value
[18] = locus YAL013W, strain DEP1, stronger effect = lower value
[19] = locus YJR075W, strain HOC1, stronger effect = lower value
[20] = locus YMR263W, strain SAP30, stronger effect = lower value
[21] = locus YNL153C, strain GIM3, stronger effect = lower value
[22] = locus YNL322C, strain KRE1, stronger effect = lower value

Measured: normalized growth

CS(=O)(=O)CCCCN=C=S
active: locus YAL021C, strain ccr4, stronger effect = lower value 0.889 | locus YAL030W, strain snc1, stronger effect = lower value 0.734 | locus YBL061C, strain skt5, stronger effect = lower value 0.746 | locus YBR009C, strain hhf1, stronger effect = lower value 0.495 | locus YBR021W, strain FUR4, stronger effect = lower value 0.847 | locus YBR023C, strain chs3, stronger effect = lower value 0.769 | locus YBR231C, strain swc5, stronger effect = lower value 0.504 | locus YBR279W, strain paf1, stronger effect = lower value 0.708 | locus YCL011C, strain gbp2, stronger effect = lower value 0.551 | locus YCL016C, strain dcc1, stronger effect = lower value 0.751 | locus YCL029C, strain bik1, stronger effect = lower value 0.822 | locus YCL061C, strain MRC1, stronger effect = lower value 0.834 | locus YCL069W, strain vba3, stronger effect = lower value 0.663 | locus YCR088W, strain abp1, stronger effect = lower value 0.84 | locus YDL035C, strain GPR1, stronger effect = lower value 0.791 | locus YDL040C, strain nat1, stronger effect = lower value 0.896 | locus YDL074C, strain BRE1, stronger effect = lower value 0.683 | [2] 0.853 | [3] 0.762 | locus YDL192W, strain arf1, stronger effect = lower value 0.688 | locus YDR001C, strain nth1, stronger effect = lower value 0.896 | locus YDR069C, strain doa4, stronger effect = lower value 0.829 | locus YDR101C, strain arx1, stronger effect = lower value 0.742 | locus YDR162C, strain NBP2, stronger effect = lower value 0.69 | locus YDR195W, strain ref2 1.2 [resistant] | locus YDR297W, strain sur2, stronger effect = lower value 0.737 | locus YDR318W, strain mcm21, stronger effect = lower value 0.816 | locus YDR334W, strain swr1, stronger effect = lower value 0.375 | locus YDR335W, strain msn5, stronger effect = lower value 0.802 | locus YDR388W, stronger effect = lower value 0.869 | locus YDR392W, strain spt3, stronger effect = lower value 0.474 | locus YDR502C, strain sam2, stronger effect = lower value 0.696 | locus YEL003W, strain gim4, stronger effect = lower value 0.217 | locus YEL037C, strain rad23, stronger effect = lower value 0.749 | locus YEL061C, strain CIN8 (second series), stronger effect = lower value 0.853 | locus YER015W, strain faa2, stronger effect = lower value 0.478 | locus YER016W, strain bim1, stronger effect = lower value 0.758 | locus YER110C, stronger effect = lower value 0.807 | locus YER155C, strain BEM2 (second series), stronger effect = lower value 0.439 | locus YFR010W, strain ubp6, stronger effect = lower value 0.62 | locus YGL078C, strain dbp3, stronger effect = lower value 0.92 | locus YGL086W, strain mad1, stronger effect = lower value 0.723 | locus YGL173C, strain kem1, stronger effect = lower value 0.692 | locus YGL227W, strain vid30, stronger effect = lower value 0.86 | locus YGL240W, strain doc1, stronger effect = lower value 0.545 | locus YGL248W, strain PDE1, stronger effect = lower value 0.724 | locus YGL253W, strain hxk2, stronger effect = lower value 0.428 | [6] 0.799 | locus YGR135W, strain pre9, stronger effect = lower value 0.815 | locus YGR252W, strain gcn5, stronger effect = lower value 0.634 | locus YHR013C, strain ard1, stronger effect = lower value 0.816 | locus YHR027C, strain rpn1, stronger effect = lower value 0.618 | locus YHR079C, strain IRE1 (second series), stronger effect = lower value 0.885 | [8] 0.67 | locus YHR094C, strain hxt1, stronger effect = lower value 0.913 | locus YHR129C, strain ARP1, stronger effect = lower value 0.865 | locus YHR142W, strain chs7, stronger effect = lower value 0.536 | locus YHR200W, strain rpn10, stronger effect = lower value 0.905 | locus YIL066C, strain RNR3, stronger effect = lower value 0.807 | locus YIL125W, strain kgd1, stronger effect = lower value 0.901 | locus YIR030C, strain dcg1, stronger effect = lower value 0.77 | locus YJL092W, strain hpr5, stronger effect = lower value 0.782 | locus YJL095W, strain BCK1 (second series), stronger effect = lower value 0.791 | [9] 0.606 and 0.709 | locus YJL129C, strain trk1, stronger effect = lower value 0.762 | locus YJL154C, strain vps35, stronger effect = lower value 0.839 | locus YJL164C, strain tpk1, stronger effect = lower value 0.607 | locus YJL166W, strain qcr8, stronger effect = lower value 0.493 | locus YJL187C, strain SWE1 (second series), stronger effect = lower value 0.798 | [10] 0.567 | [11] 0.716 | locus YKL009W, strain mrt4, stronger effect = lower value 0.82 | locus YKL160W, strain elf1, stronger effect = lower value 0.7 | locus YKR001C, strain vps1, stronger effect = lower value 0.582 | locus YKR026C, strain gcn3, stronger effect = lower value 0.866 | locus YKR091W, strain srl3, stronger effect = lower value 0.877 | locus YLL001W, strain dnm1, stronger effect = lower value 0.596 | locus YLL026W, stronger effect = lower value 0.65 | locus YLL041C, strain sdh2, stronger effect = lower value 0.801 | locus YLR027C, strain aat2, stronger effect = lower value 0.569 | locus YLR058C, strain SHM2, stronger effect = lower value 0.801 | [13] 0.819 | locus YLR221C, strain rsa3, stronger effect = lower value 0.483 | locus YLR258W, strain gsy2, stronger effect = lower value 0.735 | locus YLR262C, strain YPT6 (second series), stronger effect = lower value 0.826 | locus YLR268W, strain sec22, stronger effect = lower value 0.669 | locus YLR320W, strain mms22, stronger effect = lower value 0.502 | locus YLR330W, strain CHS5, stronger effect = lower value 0.822 | locus YLR342W, strain FKS1, stronger effect = lower value 0.889 | locus YLR370C, strain arc18, stronger effect = lower value 0.766 | locus YLR371W, strain rom2, stronger effect = lower value 0.595 | locus YLR384C, strain iki3, stronger effect = lower value 0.658 | locus YLR418C, strain cdc73, stronger effect = lower value 0.645 | locus YML016C, strain PPZ1, stronger effect = lower value 0.842 | locus YML032C, strain rad52, stronger effect = lower value 0.801 | locus YML120C, strain ndi1, stronger effect = lower value 0.666 | locus YML124C, strain tub3, stronger effect = lower value 0.901 | locus YMR058W, strain fet3, stronger effect = lower value 0.559 | locus YMR129W, stronger effect = lower value 0.798 | locus YMR205C, strain PFK2, stronger effect = lower value 0.732 | locus YMR223W, strain ubp8, stronger effect = lower value 0.735 | locus YMR231W, strain pep5, stronger effect = lower value 0.522 | locus YNL067W, strain RPL9B, stronger effect = lower value 0.779 | locus YNL071W, strain lat1, stronger effect = lower value 0.538 | [15] 0.623 | locus YNL209W, strain ssb2, stronger effect = lower value 0.628 | locus YNL233W, strain BNI4, stronger effect = lower value 0.767 | locus YNL248C, strain rpa49, stronger effect = lower value 0.493 | locus YNL250W, strain rad50, stronger effect = lower value 0.884 | locus YNL271C, strain bni1, stronger effect = lower value 0.887 | locus YNL298W, strain CLA4, stronger effect = lower value 0.906 | locus YNL307C, strain MCK1, stronger effect = lower value 0.575 | locus YNL322C, strain KRE1 (second series), stronger effect = lower value 0.711 | locus YNR049C, strain mso1, stronger effect = lower value 0.908 | locus YNR052C, strain pop2, stronger effect = lower value 0.821 | locus YOL147C, strain pex11, stronger effect = lower value 0.827 | locus YOR001W, strain rrp6, stronger effect = lower value 0.643 | locus YOR069W, strain VPS5, stronger effect = lower value 0.891 | locus YOR070C, strain gyp1, stronger effect = lower value 0.645 | locus YOR083W, strain WHI5, stronger effect = lower value 0.554 | locus YOR106W, strain vam3, stronger effect = lower value 0.359 | locus YOR136W, strain idh2, stronger effect = lower value 0.865 | locus YOR144C, strain elg1, stronger effect = lower value 0.932 | locus YOR184W, strain ser1, stronger effect = lower value 0.679 | [16] 0.684 | locus YOR265W, strain rbl2, stronger effect = lower value 0.756 | locus YOR270C, strain vph1, stronger effect = lower value 0.352 | locus YOR290C, strain snf2, stronger effect = lower value 0.685 | locus YOR316C, strain cot1, stronger effect = lower value 0.921 | locus YPL051W, strain arl3, stronger effect = lower value 0.583 | locus YPL078C, strain atp4, stronger effect = lower value 0.562 | locus YPL106C, strain sse1, stronger effect = lower value 0.808 | locus YPL240C, strain hsp82, stronger effect = lower value 0.752 | [17] 0.822 | locus YPR163C, strain tif3, stronger effect = lower value 0.854 | locus YPR167C, strain met16, stronger effect = lower value 0.904 | strain wtn01, stronger effect = lower value 0.652
inactive: locus YBR171W, strain sec66, stronger effect = lower value 0.954 | [1] 0.96 | locus YDL005C, strain med2, stronger effect = lower value 1.01 | locus YDL185W, strain tfp1, stronger effect = lower value 0.948 | locus YDR137W, strain rgp1, stronger effect = lower value 0.918 | [4] 0.963 | locus YDR159W, strain sac3, stronger effect = lower value 0.898 | [5] 0.978 | locus YER111C, strain swi4, stronger effect = lower value 0.988 | locus YER155C, strain BEM2, stronger effect = lower value 1.01 | locus YER167W, strain BCK2, stronger effect = lower value 0.973 | locus YGL167C, strain pmr1, stronger effect = lower value 0.964 | locus YIL073C, strain SPO22, stronger effect = lower value 0.772 | locus YJL115W, strain asf1, stronger effect = lower value 0.941 | locus YJL134W, strain LCB3, stronger effect = lower value 0.981 | locus YJL168C, strain set2, stronger effect = lower value 0.954 | locus YKL068W, stronger effect = lower value 1.01 | locus YKL085W, strain MDH1 (second series), stronger effect = lower value 1 | locus YKL085W, strain MDH1, stronger effect = lower value 1 | [12] 0.758 | locus YLR102C, strain apc9, stronger effect = lower value 0.983 | [14] 0.797 | locus YLR342W, strain FKS1 (second series), stronger effect = lower value 0.813 | locus YLR357W, strain rsc2, stronger effect = lower value 0.98 | locus YMR078C, strain ctf18, stronger effect = lower value 0.965 | locus YMR125W, strain sto1, stronger effect = lower value 0.947 | locus YMR307W, strain GAS1, stronger effect = lower value 0.734 | locus YOL012C, strain htz1 0.428 | locus YOR061W, strain CKA2, stronger effect = lower value 0.936 | locus YOR080W, strain dia2, stronger effect = lower value 0.966 | locus YPR119W, strain clb2, stronger effect = lower value 1 | locus YPR141C, strain kar3, stronger effect = lower value 0.981
0.969 (inactive) and 0.726 (active): [7]

CC1C(c2ccccc2)OCCN1CN1C(=O)c2ccccc2C1=O (stereo not drawn)
inactive: [18] 1.02 | [1] 0.985 | [2] 1.01 | [3] 1.01 | [4] 0.99 | [5] 0.98 | [6] 1.01 | [7] 1.02 | locus YHR087W, strain rtc3, stronger effect = lower value 0.993 | [10] 1.01 | [19] 0.98 | locus YKL190W, strain CNB1, stronger effect = lower value 0.987 | [12] 1.05 | locus YLR058C, strain SHM2 (second series), stronger effect = lower value 1 | locus YLR085C, strain ARP6, stronger effect = lower value 0.969 | [14] 1.07 | locus YML094W, strain GIM5, stronger effect = lower value 0.975 | locus YMR219W, strain ESC1, stronger effect = lower value 0.996 | [20] 0.991 | [21] 0.992 | locus YNL298W, strain CLA4 (second series), stronger effect = lower value 1 | [22] 0.993 | locus YNR030W, strain Alg12, stronger effect = lower value 1.01 | locus YPL055C, strain LGE1, stronger effect = lower value 0.991 | locus YPL241C, strain CIN2, stronger effect = lower value 0.98 | locus YPR135W, strain CTF4, stronger effect = lower value 1.06

CCCCCCCC/C=C\CCCCCCCC(=O)NCCO
inactive: [18] 1.01 | locus YAL040C, strain CLN3, stronger effect = lower value 1.01 | locus YCL061C, strain MRC1 (second series), stronger effect = lower value 1 | [4] 1 | locus YDR363W, strain ESC2, stronger effect = lower value 0.974 | locus YER002W, strain NOP16, stronger effect = lower value 1.02 | [19] 1 | [20] 0.994 | [21] 0.981 | locus YNL175C, strain NOP13, stronger effect = lower value 0.963 | locus YNL197C, strain WHI3, stronger effect = lower value 0.989 | locus YNL224C, strain SQS1, stronger effect = lower value 1 | [22] 0.978 | locus YOR083W, strain WHI5 (second series), stronger effect = lower value 0.999

CC(C)(CO)C(O)C(=O)NCCC(=O)NCCSSCCNC(=O)CCNC(=O)C(O)C(C)(C)CO (stereo not drawn)
inactive: [7] 0.954 | [8] 0.973 | [9] 0.968 | [11] 0.897 | [13] 0.951 | [15] 0.89 | [16] 0.955 | [17] 0.951
